Measured values reported in the supplement of paper PMC10498489.
About 330 (14%) of roughly 2,300 compounds showed activity.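 The calls were made as follows: active = median modified Z-score above 1.96; inactive = 1.96 or below.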 The list is a sample of the results.

Test system: HepG2 Srxn1-GFP reporter cells (+30 nM CDDO-Me)
Test: Srxn1-GFP intensity median modified Z-score relative to plate median; higher = stronger NRF2 / oxidative stress reporter activation, active = hit call of the paper
Details: 10 µM; exposure time: 24h
Procedure, shortened: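 Compound at 10 μM was applied with an NRF2 activator at 30 nM to HepG2 Srxn1-GFP BAC reporter cells for 24 h, in DMSO at no more than 0.1%, using three replicate 96-well plates seeded at 20,000 cells per well. Fixed, Hoechst-stained cells were imaged confocally and cytoplasmic GFP was scored for each cell, with images under 100 cells left out. The figure reported is the replicate median of the per-plate modified Z-score of GFP intensity. Scaling relied on 1.4826 × median absolute deviation.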

Row | Structure (SMILES) | Srxn1-GFP intensity median modified Z-score
1 | O=C(O)/C=C/C=C/c1ccc2c(c1)OCO2 [euspeclibcmpd1736] | -0.462 (inactive)
2 | C[C@]12CCC(=O)CC1=CCC1C2[C@@H](O)C[C@@]2(C)C1CC[C@]2(O)C(=O)CO (some centres not stated) [euspeclibcmpd5] | -0.578 (inactive)
3 | Cc1[nH]c(C)c(Cl)c(=O)c1Cl [euspeclibcmpd744] | 6.67 (active)
4 | N=c1[nH]c(=S)c2ncn(C3O[C@H](CO)[C@@H](O)[C@H]3O)c2[nH]1 (some centres not stated) [euspeclibcmpd1778] | 41.1 (active)
5 | CCOc1cccc(C(=O)c2ccc(O)c(O)c2O)c1 [euspeclibcmpd1514] | -0.219 (inactive)
6 | O=C(CCBr)N1CCN(C(=O)CCBr)CC1 [euspeclibcmpd576] | 2.59 (active)
7 | CC(C)(C)NC(=O)C1CCC2C3CCC4NC(=O)C=C[C@]4(C)C3CC[C@]12C (some centres not stated) [euspeclibcmpd849] | -0.292 (inactive)
8 | O=c1c(-c2ccc(O)cc2)coc2cc(O)cc(O)c12 [euspeclibcmpd1252] | 7.05 (active)
9 | CC[C@]12CCCN3CCc4c(n(c5ccccc45)[C@](O)(C(=O)OC)C1)[C@@H]32 [euspeclibcmpd1043] | 1.43 (inactive)
10 | COc1ccc2oc(-c3ccccc3)c(OC)c(=O)c2c1 [euspeclibcmpd1782] | 1.28 (inactive)
11 | COc1ccccc1N1CCN(CCCNc2cc(=O)n(C)c(=O)n2C)CC1 [euspeclibcmpd1121] | -0.334 (inactive)
12 | Cc1cccc(C(=O)O)c1O [euspeclibcmpd1013] | -0.315 (inactive)
13 | CNCCCN1c2ccccc2Sc2ccccc21 | 2.13 (active)
14 | NC1(C(=O)O)CCCC1 [euspeclibcmpd1759] | -0.415 (inactive)
15 | O=C(O)CCCN1C(=O)c2cccc3cccc(c23)C1=O [euspeclibcmpd1803] | -0.0255 (inactive)
16 | Cc1c(C(=O)O)sc(S(=O)(=O)N2CCN(C(=O)CC3CCCC3)CC2)c1C(=O)O | 0.344 (inactive)
17 | CC1=C(SC2CNC(C(=O)N(C)C)C2)C(C(=O)O)N2C(=O)[C@H]([C@@H](C)O)[C@@H]12 (some centres not stated) [euspeclibcmpd460] | -0.758 (inactive)
18 | CC(=O)c1ccc(O[C@@H]2O[C@H](CO)[C@H](O)[C@H](O)[C@H]2O)cc1 | 1.43 (inactive)
19 | CN1CCN(C2N=c3cc(Cl)ccc3=Nc3ccccc32)CC1 (configuration not stated) [euspeclibcmpd804] | 0.387 (inactive)

Row | Structure (SMILES) | Srxn1-GFP intensity median modified Z-score
20 | COc1cc(C)c(C(=O)O)c(O)c1 [euspeclibcmpd2356] | -0.209 (inactive)
21 | CC(C)(Sc1cc(C(C)(C)C)c(O)c(C(C)(C)C)c1)Sc1cc(C(C)(C)C)c(O)c(C(C)(C)C)c1 [euspeclibcmpd377] | -0.0593 (inactive)
22 | OC[C@H](O)[C@@H](O)CO [euspeclibcmpd2221] | -0.0632 (inactive)
23 | C[n+]1cccc(C(=O)O)c1 [euspeclibcmpd1706] | -0.33 (inactive)
24 | Nc1ccc(S(=O)(=O)N=c2nccc[nH]2)cc1 [euspeclibcmpd274] | -0.479 (inactive)
25 | CC(C)CCCC(C)C1CCC2C3CC[C@H]4C[C@@H](O)CC[C@]4(C)C3CC[C@]12C (some centres not stated) [euspeclibcmpd2135] | 0.00623 (inactive)
26 | CC(=O)OC1(C(C)=O)CCC2C3=CC(Cl)=C4CC(=O)C5CC5C4(C)C3CCC21C (stereo not drawn) [euspeclibcmpd1971] | -0.163 (inactive)
27 | Cc1onc(-c2c(Cl)cccc2Cl)c1C(=O)NC1C(=O)N2C1SC(C)(C)C2C(=O)O (configuration not stated) [euspeclibcmpd2174] | -0.262 (inactive)
28 | N=c1[nH]c(=N)c2nc(-c3ccccc3)c(=N)[nH]c2[nH]1 [euspeclibcmpd304] | -0.346 (inactive)
29 | NS(=O)(=O)c1ccc(C(=O)O)cc1 [euspeclibcmpd1180] | 0.0784 (inactive)
30 | Cc1onc(-c2ccccc2Cl)c1C(=O)NC1C(=O)N2C1SC(C)(C)C2C(=O)O (stereo not drawn) [euspeclibcmpd2381] | -0.0695 (inactive)
31 | N=c1[nH]cnc2c1ncn2[C@@H]1O[C@H](COP(=O)(O)OP(=O)(O)OC[C@H]2O[C@@H]([n+]3cccc(C(N)=O)c3)[C@H](O)[C@@H]2O)[C@@H](O)[C@H]1O [euspeclibcmpd202] | -0.305 (inactive)
32 | Cc1cc(O)c2c(c1)C(=O)c1cccc(O)c1C2=O [euspeclibcmpd1712] | 4.5 (active)
33 | CCOc1ccc(C(=O)c2cc(O)c(OC)c(OC)c2O)cc1 [euspeclibcmpd2089] | -0.551 (inactive)
34 | CC1(C)O[C@H]2CC(=O)OC[C@]23[C@H]2CC[C@@]4(C)[C@H](c5ccoc5)OC(=O)C5O[C@]54[C@]2(C)C(=O)C[C@@H]13 (stereo partly drawn) [euspeclibcmpd1497] | 0.563 (inactive)
35 | COC(=O)/C=C/C(C)=C/C=C/C(C)=C/C=C/C=C(C)/C=C/C=C(C)/C=C/C(=O)O [euspeclibcmpd2376] | -0.19 (inactive)
36 | CCCCCCOC(=O)N=C(N)c1ccc(NCc2nc3cc(C(=O)N(CCC(=O)OCC)c4ccccn4)ccc3n2C)cc1 [euspeclibcmpd2169] | 0.57 (inactive)
37 | O=C(O)C(O)[C@H](O)[C@H](O)[C@H](O)[C@H](O)CO (some centres not stated) [euspeclibcmpd2445] | -0.00236 (inactive)
